Measured values: PubChem BioAssay (Tox21)
Records with an inconclusive call do not appear. The source made the active and inactive calls. Unless noted, calls follow the shape of the full dose curve.

What was measured:
[1] = Nuclear factor erythroid 2-related factor 2/antioxidant responsive element (Nrf2/ARE) small molecule agonists: qHTS cell viability counter screen in human keratinocytes (AID 1919968; active = well fitted curve in the direction sought with a large enough effect in the repeat runs; an effect the other way counts as inactive or inconclusive; also: nearly all actives have a fitted effect of over 55% in size)
Outline: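 Stably transfected HaCaT (KeratinoSens), 1,500/well. Test agents in DMSO were applied for 23 h, 37 C/5% CO2. CellTiter-Fluor was incubated 1 h before the fluorescence read.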

[2] = Nuclear factor erythroid 2-related factor 2/antioxidant responsive element (Nrf2/ARE) small molecule agonists: luciferase reporter gene qHTS assay in human keratinocytes (AID 1919969); also: nearly all actives have a fitted effect of over 35% in size; also: potency is read from the fitted curve at half-maximal effect
[3] = molecular target: Gonadotropin-releasing hormone receptor (Homo sapiens) (UniProt P30968); assay: Human gonadotropin-releasing hormone receptor (GnRHR) small molecule agonists, calcium flux assay in GnRHR-HEK293 cells (AID 1920063); also: nearly all actives have a fitted effect of over 35% in size
Outline: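 Stable human GnRHR HEK293 line. 18 h plating, then calcium dye for 1 h at 37 C. Agonist-mode compound addition from DMSO stocks; fluorescence monitored 3 min.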

[4] = molecular target: KiSS-1 receptor (Homo sapiens) (UniProt Q969F8); assay: Human kisspeptin (KISS1R) small molecule agonists, calcium flux assay in KISS1R-HEK293 cells (AID 1920064; active = well fitted curve in the direction sought with a large enough effect in the repeat runs; an effect the other way counts as inactive or inconclusive)
Outline: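 After overnight (18 h) culture at 37 C/5% CO2, human KISS1R-HEK293 cells received calcium dye for 1 h, then test compound; emission at 540 nm (excitation 480 nm) was tracked for 3 min.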

[5] = G protein-coupled receptor (GPCR) small molecule agonists, calcium flux assay: HEK293 wild type cell line counter screen (AID 1920065)
Outline: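 Following 18 h incubation at 37 C/5% CO2, plates got calcium dye for 1 h; compounds, ATP or DMSO were then pinned in and fluorescence followed kinetically (480/540 nm).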

[6] = p53 small molecule agonists, cell-based qHTS assay with human liver microsomes (AID 1963577);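 also: p53 response element beta-lactamase reporter cells with liver microsomes plus NADPH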
Outline: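 p53RE-bla cells; 5 h settle, 37 C/5% CO2; cpd + HLM 0.5 mg/mL + NADPH 0.5 mg/mL (final); 16 h 37 C; LiveBLAzer 2 h RT dark; fluorescence readout.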

[7] = p53 small molecule agonists, cell-based qHTS assay with rat liver microsomes (AID 1963578)
Outline: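 Rat liver microsome activation: microsomes 0.5 mg/mL, NADPH 0.5 mg/mL final; p53RE-bla cells, 16 h 37 C; LiveBLAzer readout, 2 h RT dark.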

[8] = p53 small molecule agonists, cell-based qHTS assay with human liver microsomes: qHTS cell viability counter screen (AID 1963579); also: nearly all actives have a fitted effect of over 45% in size
Outline: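 Luminescent CellTiter-Glo read-out, 30 min at room temperature, gauged cytotoxicity in p53RE-bla cells exposed 16 h at 37 C to DMSO-dissolved compounds with metabolic activation by human liver microsomes and NADPH, each 0.5 mg/mL final.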

[9] = p53 small molecule agonists, cell-based qHTS assay with rat liver microsomes: qHTS cell viability counter screen (AID 1963580); also: nearly all actives have a fitted effect of over 45% in size
Outline: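 After the beta-lactamase ratio was read, CellTiter-Glo was added to the same wells and luminescence measured at 30 min; cells had been treated 16 h at 37 C with compounds, rat liver microsomes and NADPH (0.5 mg/mL final each).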

[10] = p53 small molecule agonists, cell-based qHTS assay: qHTS cell viability counter screen (AID 1963581); also: nearly all actives have a fitted effect of over 45% in size; also: potency is read from the fitted curve at half-maximal effect
Outline: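 qHTS counter screen: 16 h compound exposure at 37 C of p53RE-bla HCT-116 cells (4,000 per well, seeded 5 h prior), cell viability by ATP luminescence.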

[11] = p53 small molecule agonists, cell-based qHTS assay (AID 1963582; active = well fitted activation curve with a large enough effect in the signal ratio in the repeat runs, not every such curve was filed as active; the % refers to the signal ratio)
Outline: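 Measured: fluorescence from cleaved LiveBLAzer substrate. System: p53RE-bla cells, 16 h compound treatment at 37 C, 2 h substrate step at room temperature.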

[12] = molecular target: 5-hydroxytryptamine receptor 2A (Homo sapiens) (UniProt P28223); assay: 5-hydroxytryptamine receptor 2A (HTR2A) small molecule antagonists, cell-based qHTS assay (AID 1963586); also: nearly all actives have a fitted effect of over 45% in size; also: potency is read from the fitted curve at half-maximal effect
Outline: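 CHO cells stably expressing human HTR2A were plated for 18 h at 37 C, then loaded with calcium dye for 1 h. Compounds were preincubated 5 min at room temperature before DOI (4 nM solution) was added. Kinetic fluorescence was read for 3 min.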

[13] = molecular target: 5-hydroxytryptamine receptor 2A (Homo sapiens) (UniProt P28223); assay: 5-hydroxytryptamine receptor 2A (HTR2A) small molecule agonists, cell-based qHTS assay (AID 1963587); also: nearly all actives have a fitted effect of over 30% in size
Outline: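 CHO cells stably expressing human HTR2A, plated 18 h, loaded with calcium dye 1 h at 37 C. Agonist mode: compounds added and intracellular calcium fluorescence recorded kinetically for 2 min at 1 sec intervals.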

[14] = molecular target: Muscarinic acetylcholine receptor M1 (Homo sapiens) (UniProt P11229); assay: Cholinergic receptor muscarinic 1 (CHRM1) small molecule antagonists, cell-based qHTS assay (AID 1963588); also: nearly all actives have a fitted effect of over 40% in size
Outline: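 Compounds were tested at 15 concentrations in three independent runs. Dye-loaded CHRM1-CHO cells were exposed 5 min at room temperature before stimulation by acetylcholine added at 50nM. Intracellular calcium was read kinetically on FDSS for 3 min.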

[15] = molecular target: Muscarinic acetylcholine receptor M1 (Homo sapiens) (UniProt P11229); assay: Cholinergic receptor muscarinic 1 (CHRM1) small molecule agonists, cell-based qHTS assay (AID 1963589); also: nearly all actives have a fitted effect of over 35% in size
Outline: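 Kinetic fluorescence (1 s intervals) of calcium-sensitive dye in human M1 CHO cells after compound addition; cells pre-incubated 18 h at 37 C/5% CO2 and dye-loaded 1 h.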

[16] = molecular target: Beta-2 adrenergic receptor (Homo sapiens) (UniProt P07550); assay: Adrenergic beta2 receptor (ADRB2) small molecule antagonists, cell-based qHTS assay (AID 1963592); also: series mostly up to about 92 µM; nearly all actives have a fitted effect of over 50% in size
Outline: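 Assay format: CHO-ADRB2 cells, 18-20hr seeding at 37C/5% CO2, then compound plus 1nM isoproterenol agonist mix for 0.5hr RT. Homogeneous time-resolved fluorescence cAMP detection after 1hr, expressed as 665/615 nm ratio.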

[17] = molecular target: D(2) dopamine receptor (Homo sapiens) (UniProt P14416); assay: Dopamine D2 receptor (DRD2) small molecule agonists, cell-based qHTS assay (AID 1963594); also: nearly all actives have a fitted effect of over 35% in size
Outline: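 HEK293 cells stably expressing human DRD2, pre-treated with PDE inhibitor Ro20-1724 (0.1 mM final) and compound 10 min at room temperature, then stimulated with NKH477 (200nM […]) for 30 min. cAMP read by HTRF (665/620 nm).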

[18] = molecular target: D(2) dopamine receptor (Homo sapiens) (UniProt P14416); assay: Dopamine D2 receptor (DRD2) small molecule antagonists, cell-based qHTS assay (AID 1963595; active = well fitted inhibition curve with a large enough effect in the signal ratio in the repeat runs, with a control signal flat; the % refers to the signal ratio)
Outline: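 Antagonist mode in DRD2-HEK293 cells: after compound addition with 0.1 mM Ro20-1724, cells received quinpirole (12 nM) and NKH477 (200 nM) for 30 min at room temperature; HTRF cAMP read after 1 h detection.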

[19] = cAMP Responsive Elements (CRE) small molecule agonists, cell-based qHTS assay (AID 1963590)
Outline: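 Test agents in DMSO were incubated 3 h at 37 C/5% CO2 with CRE-bla HEK 293T cells seeded 18 h earlier; LiveBLAzer B/G FRET substrate was added and read after 2 h at room temperature.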

[20] = cAMP Responsive Elements (CRE) small molecule antagonists, cell-based qHTS assay (AID 1963591; active = well fitted inhibition curve with a large enough effect in the signal ratio in the repeat runs, not every such curve was filed as active; the % refers to the signal ratio)
Outline: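 Reporter line CRE-bla HEK 293T in dialyzed-FBS DMEM; cells preincubated 18 h, treated 3 h with compound plus NKH477 (0.25 uM final); LiveBLAzer FRET, 2 h RT.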
% is scaled to controls: 0 for no effect and ±100 for the full control effect.

Chain of Muscarinic acetylcholine receptor M1 (Homo sapiens) (P11229 whole entry, looked up): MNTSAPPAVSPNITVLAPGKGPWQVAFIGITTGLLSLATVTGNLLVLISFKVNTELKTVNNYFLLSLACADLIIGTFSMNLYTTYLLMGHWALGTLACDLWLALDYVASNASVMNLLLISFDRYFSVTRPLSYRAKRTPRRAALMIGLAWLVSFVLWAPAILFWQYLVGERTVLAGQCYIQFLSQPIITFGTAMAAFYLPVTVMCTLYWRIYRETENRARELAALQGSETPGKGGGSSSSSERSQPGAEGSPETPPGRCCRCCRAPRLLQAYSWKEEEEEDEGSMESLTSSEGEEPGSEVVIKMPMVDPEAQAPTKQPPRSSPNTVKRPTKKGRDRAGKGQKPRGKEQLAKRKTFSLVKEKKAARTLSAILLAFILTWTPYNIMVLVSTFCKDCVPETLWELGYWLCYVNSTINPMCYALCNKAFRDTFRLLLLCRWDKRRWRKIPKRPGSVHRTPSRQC
Chain of D(2) dopamine receptor (Homo sapiens) (P14416 whole entry, looked up): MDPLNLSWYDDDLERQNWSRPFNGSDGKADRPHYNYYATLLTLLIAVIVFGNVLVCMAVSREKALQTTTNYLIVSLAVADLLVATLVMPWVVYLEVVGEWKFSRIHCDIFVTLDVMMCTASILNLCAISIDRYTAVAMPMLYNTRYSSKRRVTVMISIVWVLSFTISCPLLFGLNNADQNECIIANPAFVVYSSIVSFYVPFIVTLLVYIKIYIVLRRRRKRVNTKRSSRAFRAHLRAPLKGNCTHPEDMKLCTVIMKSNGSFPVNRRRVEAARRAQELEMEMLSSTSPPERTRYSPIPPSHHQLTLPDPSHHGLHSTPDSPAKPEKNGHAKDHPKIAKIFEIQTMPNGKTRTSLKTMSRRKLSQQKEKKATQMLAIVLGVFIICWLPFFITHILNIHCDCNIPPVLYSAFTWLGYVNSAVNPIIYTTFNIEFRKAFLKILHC
Chain of 5-hydroxytryptamine receptor 2A (Homo sapiens) (P28223 whole entry, looked up): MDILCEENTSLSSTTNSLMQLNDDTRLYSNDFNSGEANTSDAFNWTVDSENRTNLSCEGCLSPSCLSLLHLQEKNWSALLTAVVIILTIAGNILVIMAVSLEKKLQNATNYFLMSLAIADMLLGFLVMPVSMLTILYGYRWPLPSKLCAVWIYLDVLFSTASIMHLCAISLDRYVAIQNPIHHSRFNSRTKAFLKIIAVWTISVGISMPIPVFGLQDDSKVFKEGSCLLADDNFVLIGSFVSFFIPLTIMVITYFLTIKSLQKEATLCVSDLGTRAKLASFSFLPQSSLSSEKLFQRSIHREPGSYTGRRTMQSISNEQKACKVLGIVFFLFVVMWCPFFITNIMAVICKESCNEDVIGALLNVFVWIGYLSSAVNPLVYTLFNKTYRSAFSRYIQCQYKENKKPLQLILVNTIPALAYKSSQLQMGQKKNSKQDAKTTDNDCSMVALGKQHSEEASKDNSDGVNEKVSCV
Chain of KiSS-1 receptor (Homo sapiens) (Q969F8 whole entry, looked up): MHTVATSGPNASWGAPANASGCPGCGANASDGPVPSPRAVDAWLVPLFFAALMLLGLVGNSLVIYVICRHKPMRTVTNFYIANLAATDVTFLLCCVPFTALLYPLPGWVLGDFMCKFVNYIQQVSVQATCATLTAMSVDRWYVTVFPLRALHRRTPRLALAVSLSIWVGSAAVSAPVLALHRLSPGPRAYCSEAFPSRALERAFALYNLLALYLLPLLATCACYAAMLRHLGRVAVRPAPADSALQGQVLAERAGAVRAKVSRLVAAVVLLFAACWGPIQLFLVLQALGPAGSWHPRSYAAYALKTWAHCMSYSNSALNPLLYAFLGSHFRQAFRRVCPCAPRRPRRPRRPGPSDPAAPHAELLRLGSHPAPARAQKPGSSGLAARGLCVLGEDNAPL
Chain of Gonadotropin-releasing hormone receptor (Homo sapiens) (P30968 whole entry, looked up): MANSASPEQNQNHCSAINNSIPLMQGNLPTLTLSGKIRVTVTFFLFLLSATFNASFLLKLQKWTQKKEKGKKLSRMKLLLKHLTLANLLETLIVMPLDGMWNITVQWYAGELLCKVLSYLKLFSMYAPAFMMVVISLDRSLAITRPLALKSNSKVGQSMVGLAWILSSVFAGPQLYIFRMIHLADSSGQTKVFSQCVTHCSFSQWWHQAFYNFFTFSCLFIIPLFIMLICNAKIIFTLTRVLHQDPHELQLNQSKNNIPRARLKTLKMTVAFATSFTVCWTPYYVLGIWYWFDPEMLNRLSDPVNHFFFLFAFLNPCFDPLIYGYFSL
Chain of Beta-2 adrenergic receptor (Homo sapiens) (P07550 whole entry, looked up): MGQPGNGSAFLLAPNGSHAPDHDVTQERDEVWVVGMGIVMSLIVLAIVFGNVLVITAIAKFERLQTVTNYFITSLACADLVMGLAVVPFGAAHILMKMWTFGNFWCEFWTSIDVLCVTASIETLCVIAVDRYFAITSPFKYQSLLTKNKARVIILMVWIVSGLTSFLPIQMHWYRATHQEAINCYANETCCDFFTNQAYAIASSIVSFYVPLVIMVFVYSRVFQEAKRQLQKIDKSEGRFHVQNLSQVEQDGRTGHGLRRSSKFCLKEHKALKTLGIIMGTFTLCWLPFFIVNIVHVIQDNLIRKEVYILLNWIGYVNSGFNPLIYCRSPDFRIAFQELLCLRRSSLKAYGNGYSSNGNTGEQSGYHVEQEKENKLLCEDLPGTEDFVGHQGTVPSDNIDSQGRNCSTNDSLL

Cc1ccc(N(CCO)CCO)cc1
inactive: Potency [1] | Potency [2] | Potency [3] | outcome [4] | outcome [5] | Potency [6] | Potency [7] | Potency [8] | Potency [9] | Potency [10] | Potency [11] | Potency [12] | Potency [13] | Potency [14] | Potency [15] | Potency [16] | Potency [17] | Potency [18]

O=S(=O)(O)c1ccc(Cl)cc1
inactive: Potency [1] | Potency [2] | Potency [3] | outcome [4] | outcome [5] | Potency [6] | Potency [7] | Potency [8] | Potency [9] | Potency [10] | Potency [11] | Potency [12] | Potency [13] | Potency [14] | Potency [19] | Potency [20] | Potency [16] | Potency [17] | Potency [18]

CCCCCCCCCCCCSC
inactive: Potency [1] | Potency [2] | Potency [3] | outcome [4] | outcome [5] | Potency [6] | Potency [7] | Potency [8] | Potency [9] | Potency [10] | Potency [11] | Potency [12] | Potency [13] | Potency [14] | Potency [20] | Potency [16] | Potency [17] | Potency [18]

CCOC(=O)COc1cc(-n2ncc(C(F)(F)F)c(C)c2=O)c(F)cc1Cl
inactive: Potency [1] | Potency [2] | Potency [3] | outcome [4] | outcome [5] | Potency [6] | Potency [7] | Potency [8] | Potency [9] | Potency [10] | Potency [11] | Potency [12] | Potency [13] | Potency [14] | Potency [16] | Potency [17] | Potency [18]

Cc1ccccc1CCO
inactive: Potency [1] | Potency [2] | Potency [3] | outcome [4] | outcome [5] | Potency [6] | Potency [7] | Potency [8] | Potency [9] | Potency [10] | Potency [11] | Potency [12] | Potency [13] | Potency [15] | Potency [19] | Potency [20] | Potency [16] | Potency [18]

CCC1C(=O)OCC1Cc1cncn1C (stereo not given)
inactive: Potency [1] | Potency [2] | Potency [3] | outcome [4] | outcome [5] | Potency [6] | Potency [7] | Potency [8] | Potency [9] | Potency [10] | Potency [11] | Potency [12] | Potency [13] | Potency [19] | Potency [20] | Potency [17] | Potency [18]

Cc1cc(C(=O)O)ccc1[N+](=O)[O-]
inactive: Potency [1] | Potency [2] | Potency [3] | outcome [4] | outcome [5] | Potency [6] | Potency [7] | Potency [8] | Potency [9] | Potency [10] | Potency [11] | Potency [12] | Potency [13] | Potency [15] | Potency [20] | Potency [17] | Potency [18]

CN(C)CCCCl
inactive: Potency [1] | Potency [2] | Potency [3] | outcome [4] | outcome [5] | Potency [6] | Potency [7] | Potency [8] | Potency [9] | Potency [10] | Potency [11] | Potency [12] | Potency [13] | Potency [19] | Potency [20] | Potency [16] | Potency [18]

COC(=O)CS
active: Potency [2] 52.4 µM
inactive: Potency [1] | Potency [3] | outcome [4] | outcome [5] | Potency [6] | Potency [7] | Potency [8] | Potency [9] | Potency [10] | Potency [11] | Potency [12] | Potency [13] | Potency [15] | Potency [19] | Potency [16] | Potency [17] | Potency [18]

O=CN1CCOCC1
inactive: Potency [1] | Potency [2] | Potency [3] | outcome [4] | outcome [5] | Potency [6] | Potency [7] | Potency [8] | Potency [9] | Potency [10] | Potency [11] | Potency [12] | Potency [13] | Potency [15] | Potency [19] | Potency [20] | Potency [16] | Potency [17] | Potency [18]

O=C(O)CCSCCC(=O)O
inactive: Potency [1] | Potency [2] | Potency [3] | outcome [4] | outcome [5] | Potency [6] | Potency [7] | Potency [8] | Potency [9] | Potency [10] | Potency [11] | Potency [12] | Potency [13] | Potency [15] | Potency [19] | Potency [20] | Potency [17] | Potency [18]

O=C(CCN1CCN2CCCC2C1)N1c2ccccc2Sc2ccc(Cl)cc21 (stereo not given)
inactive: activity change, negative = cytotoxicity [1] -13.5% [at 19 µM] | activity, positive = activation [2] -8.3% [at 19 µM] | activity change [3] 0.23% [at 11.8 µM, hits give high values] | activation [4] -1.39% [at 15.8 µM] | activation [5] 0.367% [at 11.8 µM] | activation [6] -1.04% [at 13.5 µM] | activation [7] 1.06% [at 13.6 µM] | activity change, negative = cytotoxicity [8] -1.69% [at 13.5 µM] | activity change, negative = cytotoxicity [9] 2.61% [at 13.5 µM] | activity change, negative = cytotoxicity [10] -8.91% [at 13.5 µM] | activation [11] -0.768% [at 13.5 µM] | activation [13] -9.57% [at 15.9 µM] | activation [15] 0.0294% [at 15.8 µM] | activation [19] 0.0795% [at 19 µM] | activity change, negative = inhibition [20] -4.08% [at 18.9 µM] | activity change, negative = inhibition [16] 0.603% [at 19 µM] | activation [17] -31% [at 19 µM] | activity change, negative = inhibition [18] -8.25% [at 18.9 µM]
active: Potency [12] 8.94 µM

Cc1c(C)n(CCN(C)C)c2ccc(C(=O)OCCN(C)C)cc12
active: Potency [2] 29.8 µM
inactive: Potency [1] | Potency [3] | outcome [4] | outcome [5] | Potency [6] | Potency [7] | Potency [8] | Potency [9] | Potency [10] | Potency [11] | Potency [12] | Potency [13] | Potency [15] | Potency [19] | Potency [16] | Potency [17] | Potency [18]

CCN(Cc1c(F)cccc1Cl)c1c([N+](=O)[O-])cc(C(F)(F)F)cc1[N+](=O)[O-]
active: Potency [2] 15.4 µM | Potency [10] 25.7 µM
inactive: Potency [1] | Potency [3] | outcome [4] | outcome [5] | Potency [6] | Potency [7] | Potency [8] | Potency [9] | Potency [11] | Potency [12] | Potency [13] | Potency [15] | Potency [20] | Potency [16] | Potency [17] | Potency [18]

CCCCC(CC)CN (stereo not given)
inactive: Potency [1] | Potency [2] | Potency [3] | outcome [4] | outcome [5] | Potency [6] | Potency [7] | Potency [8] | Potency [9] | Potency [10] | Potency [11] | Potency [12] | Potency [13] | Potency [15] | Potency [19] | Potency [20] | Potency [16] | Potency [17] | Potency [18]
